Source: PubChem
IDE exosite inh: displaces the probe from the exo-site of human IDE. z-score at 20 µM. AID 1259349. 17,000 compounds, 6.3% hits. purified IDE, FL-6b probe fluorescence polarization; stronger effect = lower value;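 active = z-score of -3 or lower, meaning strong loss of probe binding signal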;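 also: His-tagged human IDE residues 42-1019 made in E. coli with 30 nM FL-6b probe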
Target sequence (P14735 42-1019 limits assumed): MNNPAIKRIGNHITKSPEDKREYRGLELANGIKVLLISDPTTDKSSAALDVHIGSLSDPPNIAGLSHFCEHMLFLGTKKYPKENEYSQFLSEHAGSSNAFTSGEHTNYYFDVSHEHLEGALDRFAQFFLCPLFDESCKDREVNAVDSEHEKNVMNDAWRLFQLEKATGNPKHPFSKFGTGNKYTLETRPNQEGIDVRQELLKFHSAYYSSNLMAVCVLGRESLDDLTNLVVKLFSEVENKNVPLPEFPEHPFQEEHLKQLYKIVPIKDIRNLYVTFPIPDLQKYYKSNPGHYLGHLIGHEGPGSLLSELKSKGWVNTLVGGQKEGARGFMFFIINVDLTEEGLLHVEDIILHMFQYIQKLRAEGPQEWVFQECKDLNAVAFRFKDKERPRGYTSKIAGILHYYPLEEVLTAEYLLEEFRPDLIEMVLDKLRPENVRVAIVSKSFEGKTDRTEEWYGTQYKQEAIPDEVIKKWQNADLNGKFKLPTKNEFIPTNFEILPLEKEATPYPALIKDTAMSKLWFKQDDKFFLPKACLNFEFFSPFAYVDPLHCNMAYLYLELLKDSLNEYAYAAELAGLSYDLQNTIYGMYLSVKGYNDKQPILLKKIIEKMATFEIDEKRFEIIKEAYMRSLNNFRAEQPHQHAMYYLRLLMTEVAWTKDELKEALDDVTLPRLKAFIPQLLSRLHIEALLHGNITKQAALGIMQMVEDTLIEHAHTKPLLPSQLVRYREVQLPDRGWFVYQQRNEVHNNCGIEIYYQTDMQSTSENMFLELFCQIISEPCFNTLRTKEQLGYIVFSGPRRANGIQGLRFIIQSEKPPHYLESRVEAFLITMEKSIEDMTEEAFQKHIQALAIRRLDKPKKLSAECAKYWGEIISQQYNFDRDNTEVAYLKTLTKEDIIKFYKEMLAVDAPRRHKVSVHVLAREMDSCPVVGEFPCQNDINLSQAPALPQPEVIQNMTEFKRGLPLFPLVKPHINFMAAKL
Numbers without * were called inactive; ! = not active in a repeat. Many of the other results were omitted from the sample, so hits are more common in it than they were.

How did CN(C[C@@H]1N[C@H](CO)[C@H]1c1ccccc1)C(=O)c1ccccn1 do in these assays?
IDE exosite inh: 0.749

What do the screens show for `CCCC#Cc1ccc([C@@H]2[C@@H](CO)N3CCCCN(C(=O)NC4CCCC4)C[C@H]23)cc1`?
IDE exosite inh: -4.89*

What do the screens show for `COc1cccc(S(=O)(=O)N2CCCCN3[C@H](C2)[C@@H](c2ccc(-c4cncnc4)cc2)[C@@H]3CO)c1`?
IDE exosite inh: 0.964

How did CCCNC(=O)N1CC(=O)N2[C@@H](CO)[C@H](c3ccc(-c4cccc(C)c4)cc3)[C@@H]2C1 do in these assays?
IDE exosite inh: -15.8*

Results for O=C1CNC[C@H]2[C@H](c3ccc(C#CC4CCCC4)cc3)[C@H](CO)N12 ?
IDE exosite inh: 0.0481

Results for COc1cccc(-c2ccc([C@H]3[C@@H](CO)N4C(=O)CN(C(=O)C5CCCCC5)C[C@@H]34)cc2)c1 ?
IDE exosite inh: -6.28*

What do the screens show for `CN1C(=O)c2cc(NC(=O)Nc3ccccc3Cl)ccc2OC[C@H]2O[C@H](CC(=O)O)CC[C@H]21`?
IDE exosite inh: -0.354

What do the screens show for `O=C(NCC[C@@H]1CC[C@@H](NC(=O)c2ccncc2)[C@@H](CO)O1)Nc1ccc(Cl)cc1`?
IDE exosite inh: 0.684

How did C[C@H](O)C#Cc1ccc([C@H]2[C@@H](CO)N3CCCCN(C(=O)c4cccc(F)c4)C[C@@H]23)cc1 do in these assays?
IDE exosite inh: 1.95

How did CCC(=O)N1CCCCN2[C@H](CO)[C@@H](c3ccc(/C=C/c4ccccc4)cc3)[C@H]2C1 do in these assays?
IDE exosite inh: -2.64

Results for CS(=O)(=O)N1[C@H](CO)[C@H](c2ccc(-c3ccccc3F)cc2)[C@@H]1C#N ?
IDE exosite inh: -1.3

What do the screens show for `O=C(Nc1cccc(F)c1)N1CC(=O)N2[C@H](CO)[C@@H](c3ccc(-c4ccccc4)cc3)[C@H]2C1`?
IDE exosite inh: 0.802

How did COCC#Cc1ccc([C@H]2[C@@H](CO)N3CCCCN(C(=O)NC4CCCC4)C[C@@H]23)cc1 do in these assays?
IDE exosite inh: -1.19

Results for CN(C)CC#Cc1ccc([C@@H]2[C@@H](CO)N3C(=O)CN(C(=O)c4cccnc4)C[C@@H]23)cc1 ?
IDE exosite inh: 3.56

Results for CC(=O)N1CCCCN2[C@H](C1)[C@@H](c1ccc(-c3cccc(C)c3)cc1)[C@@H]2CO ?
IDE exosite inh: -14.1*

Results for O=C(CN1CCOCC1)N1CCCCN2[C@H](CO)[C@H](c3ccc(C#Cc4ccccc4F)cc3)[C@@H]2C1 ?
IDE exosite inh: -5.02*

How did CCCNC(=O)N1C[C@@H]2N[C@H](C1)C2c1ccc(-c2cccc(OC)c2)cc1 (some centres not stated) do in these assays?
IDE exosite inh: -3.88*!

What do the screens show for `CCC(=O)N1CC(=O)N2[C@H](CO)[C@@H](c3ccc(C#Cc4cccnc4)cc3)[C@H]2C1`?
IDE exosite inh: -0.414

Results for CO[C@H](CN(C)S(=O)(=O)c1ccc(C)cc1)[C@H](C)CN([C@H](C)CO)S(=O)(=O)c1cccc(Cl)c1 ?
IDE exosite inh: 1.41

How did COc1cc(CN2C[C@@H]3N[C@H](C2)C3c2ccc(-c3ccc(C#N)cc3)cc2)cc(OC)c1 (some centres not stated) do in these assays?
IDE exosite inh: -0.741

Results for O=C(c1ccccc1)N1CC(=O)N2[C@H](C1)[C@@H](c1ccc(C#Cc3ccccc3)cc1)[C@@H]2CO ?
IDE exosite inh: 0.436

How did CCS(=O)(=O)N1CCCCN2[C@H](C1)[C@H](c1ccc(C#Cc3ccccn3)cc1)[C@@H]2CO do in these assays?
IDE exosite inh: -0.605

What do the screens show for `N#Cc1ccc(-c2ccc(C3[C@@H]4CN(C(=O)c5ccccn5)C[C@H]3N4)cc2)cc1` (some centres not stated)?
IDE exosite inh: 2.77

What do the screens show for `N#C[C@H]1[C@@H](c2ccccc2-c2ccccc2)[C@@H](CO)N1C(=O)Cc1ccncc1`?
IDE exosite inh: -1.11

How did COC(=O)[C@H]1[C@H](CO)[C@H]2Cn3c(ccc(-c4ccccc4OC)c3=O)[C@H]2N1C(=O)c1cnccn1 do in these assays?
IDE exosite inh: -0.193

How did CN(C[C@@H]1[C@@H](c2ccccc2)[C@H](CO)N1C(=O)c1ccccc1)C(=O)C1CC1 do in these assays?
IDE exosite inh: 3.68

How did O=C(NC1CCCC1)N1[C@@H]2CNC[C@H]1C2c1ccc(-c2cccnc2)cc1 (some centres not stated) do in these assays?
IDE exosite inh: -0.489

What do the screens show for `COCC#Cc1ccc([C@H]2[C@@H](CO)N3CCCCN(Cc4cncnc4)C[C@@H]23)cc1`?
IDE exosite inh: 1.69

What do the screens show for `CN1C(=O)c2cc(NC(=O)Nc3ccc(Cl)cc3)ccc2OC[C@@H]2O[C@H](CC(=O)NCCN3CCCCC3)CC[C@H]21`?
IDE exosite inh: -0.354

What do the screens show for `O=C(CC1CC1)N1CC(=O)N2[C@@H](CO)[C@H](c3ccc(-c4ccccc4)cc3)[C@@H]2C1`?
IDE exosite inh: -0.595
